# Experimental data from publication PMC7862700, “An all-to-all approach to the identification of sequence-specific readers for epigenetic DNA modifications on cytosine”.
# Columns and labels:
# Experiment in all cases: DAPPL (digital affinity profiling via proximity ligation, sequencing); 10 mM Tris-HCl pH 7.5, 50 mM NaCl, 1 mM DTT, 4% glycerol, room temperature, 30 min; GST-TFs on glutathione beads, 16-mer random dsDNA library, 0.1% formaldehyde crosslink after washing; high values mean tight binding
# FLI1 = target: T1, FLI1 (Homo sapiens, UniProt Q01543 1-452); details: protein: recombinant; tags: N-terminal GST; dsDNA, one strand shown
# T1 sequence: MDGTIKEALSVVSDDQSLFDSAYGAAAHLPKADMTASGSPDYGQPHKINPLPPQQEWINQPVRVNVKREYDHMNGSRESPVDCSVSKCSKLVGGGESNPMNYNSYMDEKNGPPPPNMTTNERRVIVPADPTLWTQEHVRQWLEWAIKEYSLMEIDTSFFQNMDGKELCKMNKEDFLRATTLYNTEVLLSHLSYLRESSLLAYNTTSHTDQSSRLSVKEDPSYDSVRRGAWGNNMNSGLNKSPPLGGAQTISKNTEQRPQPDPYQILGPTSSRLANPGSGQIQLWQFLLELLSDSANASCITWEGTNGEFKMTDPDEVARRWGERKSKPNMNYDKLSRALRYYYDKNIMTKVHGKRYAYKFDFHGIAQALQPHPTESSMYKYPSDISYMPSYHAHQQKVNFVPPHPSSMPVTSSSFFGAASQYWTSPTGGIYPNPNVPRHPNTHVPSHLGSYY
# How it was run: (§1)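 Binding signal is given per hexamer as its read frequency for a factor divided by its frequency in the tag-only sample. GST-fused human transcription factors were expressed in yeast, captured on glutathione beads, barcoded with DNA and pooled with that sample, then incubated with 200 nmole of a 16-mer random double-stranded DNA library in Tris/NaCl/DTT/glycerol buffer for 30 min at room temperature. The pools were then washed, crosslinked, proximity-ligated, amplified by PCR and sequenced on an Illumina NextSeq500.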
# ELK1 = target: T2, ELK1 (Homo sapiens, UniProt P19419 1-428); details: protein: recombinant; tags: N-terminal GST; dsDNA, one strand shown
# T2 sequence: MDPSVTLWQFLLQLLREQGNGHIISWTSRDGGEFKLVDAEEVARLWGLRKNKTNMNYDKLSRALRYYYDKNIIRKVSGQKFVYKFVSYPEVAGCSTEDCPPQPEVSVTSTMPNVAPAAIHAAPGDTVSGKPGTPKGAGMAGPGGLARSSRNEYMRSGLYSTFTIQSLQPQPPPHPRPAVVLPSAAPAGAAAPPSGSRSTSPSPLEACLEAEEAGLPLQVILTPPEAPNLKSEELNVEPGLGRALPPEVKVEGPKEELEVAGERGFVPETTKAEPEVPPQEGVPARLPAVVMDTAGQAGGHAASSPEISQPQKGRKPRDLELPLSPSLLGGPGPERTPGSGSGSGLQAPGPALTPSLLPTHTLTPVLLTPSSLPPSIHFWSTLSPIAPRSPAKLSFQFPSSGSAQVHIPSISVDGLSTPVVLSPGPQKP
# How it was run: as §1
# GABPA = target: T3, GABPA (Homo sapiens, UniProt Q06546 1-454); details: protein: recombinant; tags: N-terminal GST; dsDNA, one strand shown
# T3 sequence: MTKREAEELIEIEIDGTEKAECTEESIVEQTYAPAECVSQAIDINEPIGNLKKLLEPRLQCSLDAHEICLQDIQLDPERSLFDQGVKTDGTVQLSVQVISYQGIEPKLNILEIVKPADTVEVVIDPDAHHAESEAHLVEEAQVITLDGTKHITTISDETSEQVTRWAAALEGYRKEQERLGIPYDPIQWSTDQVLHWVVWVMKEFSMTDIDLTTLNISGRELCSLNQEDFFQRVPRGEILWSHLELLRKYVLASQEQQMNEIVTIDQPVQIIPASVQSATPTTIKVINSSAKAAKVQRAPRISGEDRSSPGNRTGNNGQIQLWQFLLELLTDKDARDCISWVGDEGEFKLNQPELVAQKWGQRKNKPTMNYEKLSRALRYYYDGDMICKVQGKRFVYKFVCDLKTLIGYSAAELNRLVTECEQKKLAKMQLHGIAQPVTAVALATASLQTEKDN
# How it was run: as §1
# ERG = target: T4, ERG (Homo sapiens, UniProt P11308 1-479); details: protein: recombinant; tags: N-terminal GST; dsDNA, one strand shown
# T4 sequence: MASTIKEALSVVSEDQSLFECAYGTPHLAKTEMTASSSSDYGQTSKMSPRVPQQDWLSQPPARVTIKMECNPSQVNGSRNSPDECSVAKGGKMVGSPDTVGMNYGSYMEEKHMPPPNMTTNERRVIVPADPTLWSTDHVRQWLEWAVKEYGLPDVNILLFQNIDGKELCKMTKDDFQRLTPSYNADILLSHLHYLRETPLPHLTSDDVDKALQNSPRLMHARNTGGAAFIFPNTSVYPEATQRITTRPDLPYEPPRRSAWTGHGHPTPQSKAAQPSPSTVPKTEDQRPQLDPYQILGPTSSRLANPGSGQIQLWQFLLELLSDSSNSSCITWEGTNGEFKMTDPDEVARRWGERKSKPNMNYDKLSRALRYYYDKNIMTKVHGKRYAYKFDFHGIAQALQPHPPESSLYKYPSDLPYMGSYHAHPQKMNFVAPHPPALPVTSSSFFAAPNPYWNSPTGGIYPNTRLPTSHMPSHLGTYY
# How it was run: as §1
# ELF1 = ELF1 (Homo sapiens, UniProt P32519 1-619); details: protein: recombinant; tags: N-terminal GST; dsDNA, one strand shown
# Sequence of ELF1 (P32519 whole entry): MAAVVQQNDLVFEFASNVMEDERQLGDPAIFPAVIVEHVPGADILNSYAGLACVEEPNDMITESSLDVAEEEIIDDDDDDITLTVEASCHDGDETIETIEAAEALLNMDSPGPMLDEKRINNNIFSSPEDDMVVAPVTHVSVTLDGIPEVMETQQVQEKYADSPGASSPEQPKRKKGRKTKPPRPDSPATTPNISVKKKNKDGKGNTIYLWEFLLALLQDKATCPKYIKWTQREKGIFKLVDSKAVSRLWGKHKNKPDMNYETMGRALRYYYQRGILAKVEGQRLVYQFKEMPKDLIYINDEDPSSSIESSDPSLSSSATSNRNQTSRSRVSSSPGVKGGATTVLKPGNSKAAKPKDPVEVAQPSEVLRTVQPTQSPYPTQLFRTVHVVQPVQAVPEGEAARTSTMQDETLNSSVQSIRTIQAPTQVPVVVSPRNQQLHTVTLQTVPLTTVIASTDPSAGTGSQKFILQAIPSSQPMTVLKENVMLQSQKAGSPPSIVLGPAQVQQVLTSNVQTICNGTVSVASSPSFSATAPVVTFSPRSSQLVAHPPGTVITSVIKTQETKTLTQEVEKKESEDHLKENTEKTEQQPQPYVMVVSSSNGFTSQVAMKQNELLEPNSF
# How it was run: as §1
# EHF = target: T5, EHF (Homo sapiens, UniProt Q9NZC4 1-300); details: protein: recombinant; tags: N-terminal GST; dsDNA, one strand shown
# T5 sequence: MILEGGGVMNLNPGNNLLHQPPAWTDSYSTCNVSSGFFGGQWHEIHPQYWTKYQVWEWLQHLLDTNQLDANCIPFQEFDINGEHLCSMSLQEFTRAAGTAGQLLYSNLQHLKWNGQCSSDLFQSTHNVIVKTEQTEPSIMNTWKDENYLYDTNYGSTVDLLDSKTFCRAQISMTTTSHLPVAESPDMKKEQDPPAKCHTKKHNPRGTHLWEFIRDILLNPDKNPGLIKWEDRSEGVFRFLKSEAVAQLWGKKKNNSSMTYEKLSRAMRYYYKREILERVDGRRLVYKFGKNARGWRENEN
# How it was run: as §1
# SPI1 = SPI1 (Homo sapiens, UniProt P17947 1-270); details: protein: recombinant; tags: N-terminal GST; dsDNA, one strand shown
# How it was run: as §1
# SPIB = SPIB (Homo sapiens, UniProt Q01892 1-262); details: protein: recombinant; tags: N-terminal GST; dsDNA, one strand shown
# Sequence of SPIB (Q01892 whole entry): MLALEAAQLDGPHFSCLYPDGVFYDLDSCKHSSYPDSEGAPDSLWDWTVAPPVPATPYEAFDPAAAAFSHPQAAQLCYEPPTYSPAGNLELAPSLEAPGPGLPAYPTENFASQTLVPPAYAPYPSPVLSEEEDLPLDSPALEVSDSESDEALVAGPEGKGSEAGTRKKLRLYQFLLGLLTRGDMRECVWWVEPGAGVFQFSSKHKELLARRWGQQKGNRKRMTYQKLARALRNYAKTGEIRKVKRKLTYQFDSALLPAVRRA
# How it was run: as §1
# FEV = target: T6, FEV (Homo sapiens, UniProt Q99581 1-238); details: protein: recombinant; tags: N-terminal GST; dsDNA, one strand shown
# T6 sequence: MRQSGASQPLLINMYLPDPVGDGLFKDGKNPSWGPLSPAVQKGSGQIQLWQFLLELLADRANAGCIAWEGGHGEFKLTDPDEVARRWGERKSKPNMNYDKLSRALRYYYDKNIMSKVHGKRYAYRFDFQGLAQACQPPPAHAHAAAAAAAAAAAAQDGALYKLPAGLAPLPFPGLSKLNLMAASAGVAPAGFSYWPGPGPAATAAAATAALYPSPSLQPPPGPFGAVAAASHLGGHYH
# How it was run: as §1
# ETV5 = ETV5 (Homo sapiens, UniProt P41161 1-510); details: protein: recombinant; tags: N-terminal GST; dsDNA, one strand shown
# Sequence of ETV5 (P41161 whole entry): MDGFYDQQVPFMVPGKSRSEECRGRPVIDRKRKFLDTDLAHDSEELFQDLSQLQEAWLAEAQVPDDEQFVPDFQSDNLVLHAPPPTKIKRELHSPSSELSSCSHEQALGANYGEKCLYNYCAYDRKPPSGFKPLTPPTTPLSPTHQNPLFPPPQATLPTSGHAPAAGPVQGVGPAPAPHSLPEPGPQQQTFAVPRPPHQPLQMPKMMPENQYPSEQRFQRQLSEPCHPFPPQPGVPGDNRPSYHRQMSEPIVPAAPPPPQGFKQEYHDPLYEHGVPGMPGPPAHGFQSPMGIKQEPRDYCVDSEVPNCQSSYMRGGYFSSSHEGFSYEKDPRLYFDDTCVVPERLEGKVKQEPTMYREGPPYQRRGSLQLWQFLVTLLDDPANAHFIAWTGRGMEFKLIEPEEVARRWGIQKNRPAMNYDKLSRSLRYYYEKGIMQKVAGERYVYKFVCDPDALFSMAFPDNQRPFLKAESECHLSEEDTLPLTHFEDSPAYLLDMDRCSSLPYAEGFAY
# How it was run: as §1
# HSF1 = HSF1 (Homo sapiens, UniProt Q00613 1-529); details: protein: recombinant; tags: N-terminal GST; chain copies: 3; dsDNA, one strand shown
# Sequence of HSF1 (Q00613 whole entry): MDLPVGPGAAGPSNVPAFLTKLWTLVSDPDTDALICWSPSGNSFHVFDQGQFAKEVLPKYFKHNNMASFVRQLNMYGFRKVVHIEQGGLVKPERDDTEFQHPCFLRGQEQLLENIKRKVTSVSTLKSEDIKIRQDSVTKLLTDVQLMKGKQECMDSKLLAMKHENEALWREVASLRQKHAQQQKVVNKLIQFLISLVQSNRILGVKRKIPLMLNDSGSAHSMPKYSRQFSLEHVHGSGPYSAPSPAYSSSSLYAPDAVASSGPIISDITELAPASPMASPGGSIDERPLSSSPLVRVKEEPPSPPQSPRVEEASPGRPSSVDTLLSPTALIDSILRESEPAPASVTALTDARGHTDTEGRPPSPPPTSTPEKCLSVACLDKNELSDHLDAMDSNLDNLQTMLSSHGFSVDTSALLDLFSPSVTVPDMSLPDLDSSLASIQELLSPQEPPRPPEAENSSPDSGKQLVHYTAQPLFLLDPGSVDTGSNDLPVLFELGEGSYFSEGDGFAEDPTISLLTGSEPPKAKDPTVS
# How it was run: as §1
# SPIC = target: T7, SPIC (Homo sapiens, UniProt Q8N5J4 1-248); details: protein: recombinant; tags: N-terminal GST; dsDNA, one strand shown
# T7 sequence: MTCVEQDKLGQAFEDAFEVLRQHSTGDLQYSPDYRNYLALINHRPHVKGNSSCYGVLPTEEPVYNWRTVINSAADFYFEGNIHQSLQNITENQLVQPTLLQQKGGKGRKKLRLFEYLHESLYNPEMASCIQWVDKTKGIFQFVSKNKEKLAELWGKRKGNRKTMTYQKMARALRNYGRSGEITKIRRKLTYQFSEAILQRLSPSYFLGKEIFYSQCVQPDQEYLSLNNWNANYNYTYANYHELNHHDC
# How it was run: as §1
# ELF4 = ELF4 (Homo sapiens, UniProt Q99607 1-663); details: protein: recombinant; tags: N-terminal GST; dsDNA, one strand shown
# Sequence of ELF4 (Q99607 whole entry): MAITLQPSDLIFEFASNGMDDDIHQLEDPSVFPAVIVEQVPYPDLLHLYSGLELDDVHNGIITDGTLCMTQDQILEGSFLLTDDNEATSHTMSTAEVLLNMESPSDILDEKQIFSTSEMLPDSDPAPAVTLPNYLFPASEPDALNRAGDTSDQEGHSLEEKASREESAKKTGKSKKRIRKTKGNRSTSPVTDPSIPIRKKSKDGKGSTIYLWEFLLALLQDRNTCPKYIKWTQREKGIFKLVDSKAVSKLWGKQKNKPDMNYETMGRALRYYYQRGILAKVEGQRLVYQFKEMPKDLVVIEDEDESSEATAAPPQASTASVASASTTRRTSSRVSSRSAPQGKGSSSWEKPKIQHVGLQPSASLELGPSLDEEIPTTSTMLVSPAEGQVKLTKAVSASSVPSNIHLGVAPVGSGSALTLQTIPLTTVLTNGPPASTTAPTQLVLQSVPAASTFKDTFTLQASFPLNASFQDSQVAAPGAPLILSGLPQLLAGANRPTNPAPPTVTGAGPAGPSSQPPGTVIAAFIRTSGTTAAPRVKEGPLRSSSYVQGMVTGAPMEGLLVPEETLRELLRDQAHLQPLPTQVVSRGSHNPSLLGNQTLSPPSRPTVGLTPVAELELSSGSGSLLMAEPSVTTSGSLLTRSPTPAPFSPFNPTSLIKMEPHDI
# How it was run: as §1
# ETV2 = target: T8, ETV2 (Homo sapiens, UniProt O00321 1-342); details: protein: recombinant; tags: N-terminal GST; dsDNA, one strand shown
# T8 sequence: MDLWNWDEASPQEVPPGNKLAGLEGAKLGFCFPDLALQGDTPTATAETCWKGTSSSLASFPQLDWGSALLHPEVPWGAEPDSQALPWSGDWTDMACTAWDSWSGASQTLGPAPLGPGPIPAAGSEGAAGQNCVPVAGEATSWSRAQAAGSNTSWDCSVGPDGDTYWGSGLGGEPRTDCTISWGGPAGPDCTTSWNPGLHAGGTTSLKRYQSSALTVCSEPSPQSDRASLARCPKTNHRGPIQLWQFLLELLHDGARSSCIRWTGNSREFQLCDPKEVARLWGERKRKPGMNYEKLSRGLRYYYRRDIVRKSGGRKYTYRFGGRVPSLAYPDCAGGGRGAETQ
# How it was run: as §1
# ELF3 = target: T9, ELF3 (Homo sapiens, UniProt P78545 1-371); details: protein: recombinant; tags: N-terminal GST; dsDNA, one strand shown
# T9 sequence: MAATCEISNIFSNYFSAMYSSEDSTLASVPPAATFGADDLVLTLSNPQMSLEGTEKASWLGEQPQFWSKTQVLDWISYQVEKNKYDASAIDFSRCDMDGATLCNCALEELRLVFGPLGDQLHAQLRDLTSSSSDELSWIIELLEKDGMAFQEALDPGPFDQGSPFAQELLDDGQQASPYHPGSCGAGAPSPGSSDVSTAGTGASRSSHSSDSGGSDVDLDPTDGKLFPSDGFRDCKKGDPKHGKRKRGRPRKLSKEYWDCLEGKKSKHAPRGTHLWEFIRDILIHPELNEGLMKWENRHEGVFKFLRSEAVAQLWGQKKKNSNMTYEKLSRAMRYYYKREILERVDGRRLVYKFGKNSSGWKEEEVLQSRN
# How it was run: as §1
# ETV1 = ETV1 (Homo sapiens, UniProt P50549 1-477); details: protein: recombinant; tags: N-terminal GST; dsDNA, one strand shown
# Sequence of ETV1 (P50549 whole entry): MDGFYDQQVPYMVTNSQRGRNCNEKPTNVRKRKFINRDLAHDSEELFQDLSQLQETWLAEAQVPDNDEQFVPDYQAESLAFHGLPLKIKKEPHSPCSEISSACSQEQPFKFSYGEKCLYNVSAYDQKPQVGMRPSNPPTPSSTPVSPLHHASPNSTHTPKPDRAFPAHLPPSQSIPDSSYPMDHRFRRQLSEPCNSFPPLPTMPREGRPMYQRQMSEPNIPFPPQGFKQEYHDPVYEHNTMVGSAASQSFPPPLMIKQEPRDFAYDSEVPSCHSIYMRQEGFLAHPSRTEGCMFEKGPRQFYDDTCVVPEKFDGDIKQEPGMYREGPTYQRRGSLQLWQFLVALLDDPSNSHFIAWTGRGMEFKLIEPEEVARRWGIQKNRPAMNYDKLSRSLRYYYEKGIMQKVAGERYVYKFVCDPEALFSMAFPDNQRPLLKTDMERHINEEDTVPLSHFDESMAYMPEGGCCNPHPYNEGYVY
# How it was run: as §1
sequence,measurement,setting,value
GCTCTG,binding signal,FLI1,"1.18 fold enrichment (6-mer frequency, TF over GST control)"
same,binding signal,ELK1,"1.26 fold enrichment (6-mer frequency, TF over GST control)"
same,binding signal,GABPA,"1.03 fold enrichment (6-mer frequency, TF over GST control)"
same,binding signal,ERG,"1.01 fold enrichment (6-mer frequency, TF over GST control)"
same,binding signal,ELF1,"1.08 fold enrichment (6-mer frequency, TF over GST control)"
same,binding signal,EHF,"1.15 fold enrichment (6-mer frequency, TF over GST control)"
same,binding signal,SPI1,"1.11 fold enrichment (6-mer frequency, TF over GST control)"
same,binding signal,SPIB,"1.1 fold enrichment (6-mer frequency, TF over GST control)"
same,binding signal,FEV,"1.25 fold enrichment (6-mer frequency, TF over GST control)"
same,binding signal,ETV5,"1.15 fold enrichment (6-mer frequency, TF over GST control)"
same,binding signal,HSF1,"1.08 fold enrichment (6-mer frequency, TF over GST control)"
same,binding signal,SPIC,"1.18 fold enrichment (6-mer frequency, TF over GST control)"
same,binding signal,ELF4,"1.17 fold enrichment (6-mer frequency, TF over GST control)"
same,binding signal,ETV2,"1 fold enrichment (6-mer frequency, TF over GST control)"
same,binding signal,ELF3,"1.04 fold enrichment (6-mer frequency, TF over GST control)"
same,binding signal,ETV1,"1.28 fold enrichment (6-mer frequency, TF over GST control)"
